The record followed here is PubChem BioAssay.

The nature of test [1]: sensitizers of A549 cells to miR-34 induction, primary screen, imaging, A549 dox-inducible miR-34, nuclei and caspase counts (AID 1347080;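 active means compounds whose cell count with miR-34 switched on is under 0.7 times the count with it off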). The settings on record: A549 miR-34 inducible, Hoechst nuclei count, 48 h.
Test [2] in a line: inhibitors of Cryptococcus chitosan production, flow cytometry, Cibacron Brilliant Red staining (AID 1347148; call rule not given here;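 further: compound exposure lasted three days at 37 degrees C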). The conditions noted are these: Cryptococcus neoformans chitosan, stronger effect = lower value; at 10 µM unless noted. A general note: Flow cytometry measures light scatter and fluorescence of single cells or particles in a stream.
Test [3] relates to Hepatitis C virus NS3 helicase. Description: HCV NS3 helicase inhibitors, primary screen, biochemical, fluorescence polarization, LOPAC1280 library (AID 687035; in the data active means inhibition above about 37%). The conditions noted are these: Purified HCV NS3 helicase, Cy5-dT15 ssDNA binding fluorescence polarization; stronger effect = higher value; concentration not given here. A general note: In fluorescence polarisation assays a small probe gives low polarisation when free and higher when bound to something large.

Test [4] is described as follows: Cy5 fluorescence quenching or enhancement artefacts, artefact control for HCV NS3 helicase inhibitor project, biochemical, LOPAC1280 (AID 687037; call rule not given here). The settings on record: Cy5-DNA-NS3h complex fluorescence interference counterscreen. A general note: Counterscreens check selectivity or assay interference.
The nature of test [5]: phospholipid biosynthesis inhibitors in animal cells, primary screen, cell-based, LOPAC library, screen 4 (AID 1347384; call rule not given here). The settings on record: phospholipid biosynthesis inhibition screen, at 10 µM.
Test [6] in a line: viability rescue of complex I mutant cybrids, primary screen, cell-based, galactose medium, ATP luminescence (AID 1645843;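 active means z-score of at least 1.8 in each of two replicates, scored against plate mean and spread of sample wells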;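 further: positive z means more ATP and so rescue of galactose-driven cybrid death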). The conditions noted are these: complex I mutant cybrid cells, 72 h, stronger effect = higher value.
Test [7] can be described thus: survival rescue of mitochondrial mutant cells in low glucose, primary screen, MELAS cybrids, Rieske KO mouse fibroblasts, CellTiter-Glo (AID 1508586;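 active means mean z-score across replicates of 1.96 or higher in either the MELAS or the Rieske mutant cell line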;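 further: z relative to plate mean and SD of compound and empty wells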).
The nature of test [8]: ovarian cancer cell viability with rucaparib, profiling panel, oncology-focused library, rucaparib conditional (AID 1508598). The conditions noted are these: patient-derived ovarian cancer cells, CellTiter-Glo viability, 144 h, stronger effect = lower value.
Test [9] deals with Mitogen-activated protein kinase 7 (Homo sapiens) (UniProt Q13164). Description: ERK5 transactivation activators in reporter cells, primary screen, cell-based, HTS (AID 1508626;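 active means luciferase signal above three times the same-plate solvent-only control wells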;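 further: luciferase driven by Gal4-ERK5 fusion binding five Gal4 sites before minimal TATA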). The settings on record: HeLa Gal4-ERK5 transactivation, 18 h, at 5 µM, stronger effect = higher value.
Mitogen-activated protein kinase 7 (Homo sapiens), sequence (Q13164 whole entry, looked up, the tested form may be a part): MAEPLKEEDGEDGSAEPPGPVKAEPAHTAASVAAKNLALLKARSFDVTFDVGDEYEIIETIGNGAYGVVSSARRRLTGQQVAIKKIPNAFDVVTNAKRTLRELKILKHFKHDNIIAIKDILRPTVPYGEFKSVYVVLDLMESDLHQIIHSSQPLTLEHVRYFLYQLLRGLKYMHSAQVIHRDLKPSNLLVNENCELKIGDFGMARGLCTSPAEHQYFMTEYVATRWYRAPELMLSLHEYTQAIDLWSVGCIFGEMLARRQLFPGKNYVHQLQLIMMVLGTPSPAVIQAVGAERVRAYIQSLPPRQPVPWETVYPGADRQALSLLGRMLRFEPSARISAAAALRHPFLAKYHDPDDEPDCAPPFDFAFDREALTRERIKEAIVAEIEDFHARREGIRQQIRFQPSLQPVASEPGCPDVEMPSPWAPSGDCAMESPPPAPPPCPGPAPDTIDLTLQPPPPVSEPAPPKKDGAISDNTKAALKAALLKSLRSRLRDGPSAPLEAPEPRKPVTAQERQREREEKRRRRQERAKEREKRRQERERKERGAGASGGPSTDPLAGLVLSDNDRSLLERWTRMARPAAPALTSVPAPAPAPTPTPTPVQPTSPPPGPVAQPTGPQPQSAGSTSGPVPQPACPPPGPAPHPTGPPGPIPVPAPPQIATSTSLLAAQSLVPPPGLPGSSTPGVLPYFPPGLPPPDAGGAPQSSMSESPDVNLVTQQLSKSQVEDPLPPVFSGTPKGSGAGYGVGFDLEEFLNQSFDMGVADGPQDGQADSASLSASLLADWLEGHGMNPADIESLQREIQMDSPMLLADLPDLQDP
The mark [10] stands for this setting: stronger effect = lower value, cell number ratio, induced over uninduced.
[11] abbreviates: measured here: relative caspase fold change +Dox/-Dox.
Where [12] appears, read: measured here: total cells with miR-34 induction, stronger effect = lower value.
Setting [13] is: measured here: total cells without miR-34 induction.

The source made the active and inactive calls.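 How the source made its calls, unless noted: active means normalized viability below 100% at a tested concentration; inactive means the rest.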 Where a SMILES comes first, the peptide text is derived from it. The star is where a group is joined. Cbz = O=C(OCc1ccccc1)*; CH2F = FC*

With `COC(=O)/C=C/c1ccc(C(=O)NCC(=O)N[C@@H](CCC(=O)OC)C(=O)N[C@@H](CC(C)C)C(N)=O)cc1`, the fold change in test [1] (setting [10]) was 0.902 (inactive); in [1] (setting [11]) it was 1.99. Also, the figures for the cell count in test [1] (setting [12]) and in test [1] (setting [13]) were 5510 and 6100, respectively. Besides, in [2], the fold fluorescence is 4.66 [at 96.4 µM] (inactive).
As for `CCCCCCCCCCCCCCC[C@H](O)[C@H](N)CO`, the inhibition in test [3] is 4% (inactive). The fluorescence ratio (interference) in [4] was 0.9 (inactive). For the same molecule, the result in [5] was inactive. For the same molecule, the z-score in test [6] was -0.39 (inactive).
As for `CCCCC/C=C\CC(O)/C=C/c1cccc(CC(O)CCCCO)n1` (centres undefined), the inhibition in test [3] is -1% (inactive). Moreover, the fluorescence ratio (interference) in [4] was 0.9 (inactive).
Consider `CCOC(=O)C1OC1C(=O)NC(CC(C)C)C(=O)NCCC(C)C` (centres undefined), for which the z-score in test [7] (MELAS cybrid survival, CellTiter-Glo 48 h, stronger effect = higher value) was -0.522 (inactive); in test [7] (Rieske KO mouse fibroblast survival, CellTiter-Glo 72 h), -1.31.
Turning to `COC(=O)C[C@H](NC(=O)[C@H](C)NC(=O)[C@@H](NC(=O)OCc1ccccc1)C(C)C)C(=O)CF` (Cbz-Val-Ala-Asp(OMe)-CH2F), the viability in [8] (at 0.000305 µM, OCI-C5x cells, with rucaparib 10 µM, 100% = cells with rucaparib alone) is 111% (inactive); in test [8] (at 0.000305 µM, OCI-C5x cells, without rucaparib) it was 113% (inactive); in test [8] (at 0.000305 µM, OCI-P5x cells, with rucaparib 20 µM, 100% = cells with rucaparib alone), 101% (inactive); in test [8] (at 0.000305 µM, OCI-P5x cells, without rucaparib) it was 108% (inactive); in test [8] (at 0.00122 µM, OCI-C5x cells, with rucaparib 10 µM, 100% = cells with rucaparib alone) it was 113% (inactive); in test [8] (at 0.00122 µM, OCI-C5x cells, without rucaparib), 122% (inactive). Besides, the viability in test [8] (at 0.00122 µM, OCI-P5x cells, with rucaparib 20 µM, 100% = cells with rucaparib alone) was 104% (inactive); in test [8] (at 0.00122 µM, OCI-P5x cells, without rucaparib), 107% (inactive); in test [8] (at 0.00488 µM, OCI-C5x cells, with rucaparib 10 µM, 100% = cells with rucaparib alone), 106% (inactive); in test [8] (at 0.00488 µM, OCI-C5x cells, without rucaparib), 114% (inactive); in test [8] (at 0.00488 µM, OCI-P5x cells, with rucaparib 20 µM, 100% = cells with rucaparib alone), 102% (inactive); in test [8] (at 0.00488 µM, OCI-P5x cells, without rucaparib), 112% (inactive). The viability is 113% (inactive) in test [8] (at 0.0195 µM, OCI-C5x cells, with rucaparib 10 µM, 100% = cells with rucaparib alone); 119% (inactive) in test [8] (at 0.0195 µM, OCI-C5x cells, without rucaparib); 110% (inactive) in test [8] (at 0.0195 µM, OCI-P5x cells, with rucaparib 20 µM, 100% = cells with rucaparib alone); 102% (inactive) in [8] (at 0.0195 µM, OCI-P5x cells, without rucaparib); 110% (inactive) in [8] (at 0.0781 µM, OCI-C5x cells, with rucaparib 10 µM, 100% = cells with rucaparib alone); 120% (inactive) in test [8] (at 0.0781 µM, OCI-C5x cells, without rucaparib). Besides, the viability in test [8] (at 0.0781 µM, OCI-P5x cells, with rucaparib 20 µM, 100% = cells with rucaparib alone) is 108% (inactive); in test [8] (at 0.0781 µM, OCI-P5x cells, without rucaparib) it was 111% (inactive); in test [8] (at 0.313 µM, OCI-C5x cells, with rucaparib 10 µM, 100% = cells with rucaparib alone) it was 104% (inactive); in [8] (at 0.313 µM, OCI-C5x cells, without rucaparib), 118% (inactive); in test [8] (at 0.313 µM, OCI-P5x cells, with rucaparib 20 µM, 100% = cells with rucaparib alone) it was 96.2% (active); in test [8] (at 0.313 µM, OCI-P5x cells, without rucaparib) it was 107% (inactive). Moreover, the viability in test [8] (at 1.25 µM, OCI-C5x cells, with rucaparib 10 µM, 100% = cells with rucaparib alone) was 117% (inactive); in test [8] (at 1.25 µM, OCI-C5x cells, without rucaparib), 115% (inactive); in [8] (at 1.25 µM, OCI-P5x cells, with rucaparib 20 µM, 100% = cells with rucaparib alone) it was 103% (inactive); in test [8] (at 1.25 µM, OCI-P5x cells, without rucaparib), 106% (inactive); in test [8] (at 5 µM, OCI-C5x cells, with rucaparib 10 µM, 100% = cells with rucaparib alone), 115% (inactive); in test [8] (at 5 µM, OCI-C5x cells, without rucaparib), 119% (inactive). For the same molecule, the viability in test [8] (at 5 µM, OCI-P5x cells, with rucaparib 20 µM, 100% = cells with rucaparib alone) was 106% (inactive); in [8] (at 5 µM, OCI-P5x cells, without rucaparib), 108% (inactive).
`CC(C)c1cccc(O)c(=O)c1`: the luciferase signal in [9] is 44 AU (inactive).
For `Brc1cc2c(cc1[C@H]1Nc3ccccc3[C@H]3C=CC[C@H]31)OCO2`, the fold change in [1] (setting [10]) is 1.18 (inactive); in test [1] (setting [11]), 1.55. In addition, the figures for the cell count in [1] (setting [12]) and in [1] (setting [13]) were 6800 and 5750, respectively. The molecule was classed as inactive in test [5]. For the same molecule, the z-score in [6] was -0.59 (inactive).
As to `CCCCCCCCCCCCCCCCCCN(CCCCCCCCCCCCCCCCCC)CCCN(CCO)CCO`, the fold change in [1] (setting [10]) was 0.981 (inactive); in test [1] (setting [11]), 1.42. Moreover, the cell count in test [1] (setting [12]) was determined as 10100; in test [1] (setting [13]), 10300. In addition, the call in [5] was inactive. The z-score in [6] was 0.39 (inactive).
For `COc1cc(OC)cc(-c2cc3cnc(N)nc3nc2NC(=O)NC(C)(C)C)c1`, the figures for the fold change in test [1] (setting [10]) and in test [1] (setting [11]) were 1.04 (inactive) and 2.01, respectively. The cell count is 4510 in [1] (setting [12]) and 4320 in [1] (setting [13]). Besides, the outcome in test [5] was inactive. The z-score in test [6] was 0.34 (inactive).

Broadly, the inhibition is the drop in the measured response relative to a control, in per cent. As usually defined, the viability is a read-out of living cells in per cent, often relative to untreated cells.
